HPGD block = HPGD (human) dehydrogenase inhibition | P15428 | Potency, µM, most hits filed as inhibitors | 150,000 compounds, 4.3% hits | purified HPGD, NADH fluorescence kinetic, PGE2 substrate
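20 nM HPGD preincubated 15 min at room temperature with compound in 50 mM Tris-HCl pH 8, 0.01% Tween 20. Started with 1 mM NAD+ and 30 uM prostaglandin E2; NADH fluorescence (360/450 nm) read 5 times over 30-s intervals, last minus first.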
PNC assembly inh = blocks assembly of the perinucleolar compartment | PC3M PTB-GFP, PNC prevalence imaging, 16 h; stronger effect = lower value | activity change (PNC), negative = inhibition, % at 10 µM | AID 2417 | 140,000 compounds, 3.1% hits;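 active = readout at or below -70, meaning at least 70% loss of cells showing the perinucleolar compartment, a nuclear body marking cancer cells; inconclusive = readout between -30 and a set limit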
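PC3M cells stably expressing PTB-GFP, 750–1000 cells/well, treated 16 h at 37 °C with compound (23 nl of library stock), in duplicate. After paraformaldehyde fixation and Hoechst stain, imaged at 20x; PNC prevalence scored by image analysis.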
ALDH1A1 block = inhibitors of human aldehyde dehydrogenase 1A1; Purified ALDH1A1, NADH fluorescence, propionaldehyde substrate; P00352; 220,000 compounds, 7.3% hits; Potency, µM (top dose mostly 75.3 µM), hits mostly inhibitors
Target sequence (P00352 whole entry, looked up): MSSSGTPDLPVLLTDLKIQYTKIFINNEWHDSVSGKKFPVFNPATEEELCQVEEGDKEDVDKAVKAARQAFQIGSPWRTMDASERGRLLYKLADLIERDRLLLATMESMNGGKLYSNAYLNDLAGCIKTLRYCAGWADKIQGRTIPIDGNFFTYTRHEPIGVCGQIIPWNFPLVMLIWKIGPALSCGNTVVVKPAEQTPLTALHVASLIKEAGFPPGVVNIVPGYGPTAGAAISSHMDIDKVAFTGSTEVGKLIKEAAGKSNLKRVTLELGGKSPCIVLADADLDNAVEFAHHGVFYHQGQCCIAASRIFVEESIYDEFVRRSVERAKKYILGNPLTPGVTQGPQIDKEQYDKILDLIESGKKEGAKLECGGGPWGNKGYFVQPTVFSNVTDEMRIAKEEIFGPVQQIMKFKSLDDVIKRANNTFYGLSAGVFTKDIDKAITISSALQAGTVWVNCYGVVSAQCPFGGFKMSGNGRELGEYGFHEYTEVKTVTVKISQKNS
Numbers stand for hits; - = inactive; ? = inconclusive; . = no result given; [ ] = another dose, or the depositor's remark. Sampled rows, rich in hits. Any-hit rate of the full collection: about 11%. Unless noted, calls come from the whole dose curve; as a rule, active = well fitted inhibition curve with a large enough effect (not every such curve was filed as active); inconclusive = small, poorly fitted or top-dose-only effect, or another doubt; inactive = no such curve, though single readings can be large or run the other way.

SMILES	HPGD block	PNC assembly inh	ALDH1A1 block
Cc1[nH]n(C(N)=S)c(=O)c1N=Nc1ccc2ccccc2c1	.	.	7.9µM
Cc1cc(/C=C2\NC(=O)NC2=O)c(C)n1-c1ccc(N2CCOCC2)cc1	.	.	25.1µM
CN(C)S(=O)(=O)c1cccc(NC(=O)c2cnccn2)c1	.	.	-
CSc1nc(-c2ccco2)nn1C(=O)c1cccs1	?	-	?
Cc1nn(-c2ccccc2)c2sc(-c3n[nH]c(=S)o3)cc12	?	-	?
CCc1nnc(NC(=O)CSc2nnc(-c3cccnc3)n2C)s1	.	.	-
COc1ccc(N2CCN(c3nc(Nc4ccc(F)cc4)nc(OC)n3)CC2)cc1	-	-	-
O=C(O)C1CCCCC1C(=O)Nc1cc(C(F)(F)F)ccc1Cl (stereo not drawn)	.	.	-
C=CCn1c(=O)c2ccccc2n2c(SCc3c(C(=O)OCC)oc4ccccc34)nnc12	-	?	-
Cc1ccc(N/N=C/c2ccc3c(c2)OCCO3)cc1Cl	?	?	13µM
CCN(CC)c1ccc(NC(=O)c2ccccc2Br)cc1S(=O)(=O)Nc1ccccc1OC	2.2µM	-	1.6µM
Cc1ccc(S(=O)(=O)NCCCCCC(=O)Nc2ccccc2)cc1	-	-	11µM
O=C(CCN1C(=O)C2C3C=CC(C3)C2C1=O)N1CCN(c2ccccc2F)CC1 (stereo not drawn)	-	-	?
CCc1ccc(NC(=O)N(CCN2CCOCC2)Cc2ccc3c(c2)CCCN3CC)cc1	?	-	?
CCOC(=O)C1CCCN(C(=O)c2cc(-c3ccccc3)on2)C1 (stereo not drawn)	28.2µM	-	-
O=C(COC(=O)CCC(=O)Nc1nccs1)NCc1ccco1	-	-	-
CC(C)NC(=O)CN1CCN(c2ncccn2)CC1	-	-	28µM
Cc1cccc(NC2SC(=O)N(c3ccccc3)C2=O)c1 (stereo not drawn)	-	-	1.26µM
O=C(CSc1ccc(-c2ccccc2)nn1)NCc1ccco1	-	-	-
Cc1cc(Nc2ccccc2F)n2nc(C)nc2n1	-	-	-
COc1ccc(NC(=O)c2sccc2C)cn1	.	.	-
COC(=O)c1ccccc1NC(=O)C1CCCO1 (stereo not drawn)	-	-	-
CC(C)N(C(=O)COC(=O)c1cncc(Br)c1)C(C)C	.	.	-
COc1cc(C)c(Cl)cc1S(=O)(=O)NC1CC(C)(C)NC(C)(C)C1	.	.	-
CCCCCn1cnc2sc(CC)cc2c1=O	-	-	-
SMILES	HPGD block	PNC assembly inh	ALDH1A1 block
C/C(Cl)=C/Cn1c(SCCN2CCOCC2)nc2c1c(=O)[nH]c(=O)n2C	?	?	-
Cc1cc(C)cc(-n2c(C)cc(/C=N/NC(=O)c3cccc([N+](=O)[O-])c3C)c2C)c1	-	-	?
O=C(Nc1cc(Oc2ccc(Cl)cc2)cc([N+](=O)[O-])c1)c1ccco1	-	-	-
Cc1nc(SCC(=O)N2c3ccccc3Sc3ccccc32)n[nH]1	-	?	-
CCOC(=O)N1CCN(S(=O)(=O)c2ccc(C(=O)Nc3nnc(C4CC4)o3)cc2)CC1	-	-	-
CC(=O)N(Cc1cc(=O)[nH]c2ccccc12)c1cccc(C)c1	?	-	20µM
Nc1c(N2CCCCC2)c(=O)[nH]c(=O)n1-c1ccccc1	-	-84	-
C=CCCCCCCCCCCCc1ccco1	0.79µM	.	?
COC(=O)c1c(NC(=O)/C=C/C(=O)O)sc(C)c1-c1ccc(C)c(C)c1	-	?	?
O=S(=O)(Nc1ncn[nH]1)c1ccc2ccccc2c1	-	?	-
CNC(=O)CSCc1c(Cl)cccc1Cl	-	-	-
COc1ccc(/C=C/C(=O)c2ccccc2)cc1COc1ccc(F)cc1	-	-	-
CCCc1cc(OC)c2c(c1)OCO2	-	.	?
O=C(Cc1n[nH]c(=O)c2ccccc12)OCC(=O)c1ccc2c(c1)OCCO2	-	-102.1	-
C/C(=N\NC(=O)c1ccc(CN2CCOCC2)cc1)c1cccc([N+](=O)[O-])c1	-	-	18.9µM
O=C(Nc1ccc2c(c1)OCO2)c1cccc(S(=O)(=O)N2CCCC2)c1	-	?	?
CCCOc1ccc(N2C(=O)CC(N(CCc3ccc(OC)c(OC)c3)C(=S)Nc3ccccc3)C2=O)cc1 (stereo not drawn)	-	-	25.1µM
N#Cc1ccc(-c2ccccc2)nc1SCC(=O)c1cc2ccccc2oc1=O	-	?	?
CCC(C)c1ccc(OCCn2cc(/C=N/NC(=O)CSc3nnc(C)s3)c3ccccc32)cc1 (stereo not drawn)	-	-	?
O=c1cc(CN2CCN(S(=O)(=O)c3ccccc3[N+](=O)[O-])CC2)nc2sccn12	.	.	-
CCCCc1ccc(NC(=O)C2CCCO2)cc1 (stereo not drawn)	16µM	-	-
N#Cc1nccnc1S(=O)(=O)c1cccs1	.	.	0.447µM
CC(=O)Nc1ccc(NC(=O)c2ccccc2CC[N+](=O)[O-])cc1	-	-	?
CCCS(=O)(=O)N1CCC(C(=O)NCc2ccco2)CC1	-	-	-
CC(Sc1nnc(Nc2ccccc2)s1)C(=O)NC1CCCc2ccccc21 (stereo not drawn)	-	?	32µM
SMILES	HPGD block	PNC assembly inh	ALDH1A1 block
CC(=O)c1c(C(C)=O)c(C)n(-c2ccc(N)c(C)c2)c1C	-	?	-
CCOc1cccc(/C(O)=C2/C(=O)C(=O)N(Cc3ccco3)C2c2ccncc2)c1 (stereo not drawn)	-	-	-
CCOC(=O)C1(CC2CCCCO2)CCN(Cc2cc3ccccc3[nH]2)CC1 (stereo not drawn)	.	.	1.3µM
Fc1ccc(-c2nnc3n2CCCCC3)cc1	.	.	-
O=C(COc1ncnc2cc([N+](=O)[O-])ccc12)N(CCc1ccccc1)Cc1ccccc1	-	-	?
O=C(NNC(=S)Nc1ccc(Cl)c(Cl)c1)c1ccccn1	.	.	3.2µM
CN(C)CCC1c2ccc(Cl)cc2CCc2cccnc21 (stereo not drawn) (tested in a mixture with another compound)	.	.	-
O=C(Cn1c(S(=O)(=O)Cc2ccccc2)nc2ccccc21)N1CCCCC1	-	?	25µM
CC1CCN(C(c2ccc(N(C)C)cc2)c2nnnn2C(C)(C)C)CC1 (stereo not drawn)	-	-	?
O=C(CN(c1ccc(Cl)cc1)S(=O)(=O)c1ccc(Cl)c([N+](=O)[O-])c1)NCCc1ccccc1	.	.	25µM
Cc1ccc(S(=O)(=O)n2ccc(-c3cccc(OCc4c(F)cccc4Cl)c3)n2)cc1	-	-	-
CCOC(=O)C1CCCN(C(=O)CSCc2ccccc2)C1 (stereo not drawn)	-	-	?
CC(=O)Nc1ccc(S(=O)(=O)NC2(C(F)(F)F)N=C(c3ccccc3)NC2=O)cc1 (stereo not drawn)	-	-	-
Cc1ccc(/C=C2/C(=O)N(c3ccccc3)C(=S)N2C)o1	-	-	4µM
COc1ccccc1-c1nnc2n1N=C(C)CS2	-	-	-
CC(C)COC(=O)c1ccc2c(c1O)C(=O)c1ccccc1C2=O	-	?	?
O=C(O)C1C2C=CC(C2)C1C(=O)NCc1ccccn1 (stereo not drawn)	-	-	-
Cc1nn(C2CCS(=O)(=O)C2)c(Cl)c1/C=C/C(=O)OCC(=O)c1cc(C)n(-c2ccc(F)cc2)c1C (stereo not drawn)	-	-	-
COc1ccc2nc(SCC(=O)N3CCN(c4ccc(F)cc4)CC3)c(C#N)cc2c1	-	-	7.94µM

Screening data from PubChem.
